# Nrf2 inh = Nrf2 pathway inhibition; Potency, µM (doses to about 46 µM), without a hit: at the highest dose activity change, negative = inhibition, hits mostly inhibitors; A549 ARE-Fluc reporter, luciferase luminescence, 18-24 h; hit rate 2.1% among 360,000; further: on the % scale 0 is the no-effect control and ±100 the full control effect; nearly all actives have a fitted effect of over 60% in size
#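 Cells were seeded and rested 2 h, then exposed to compounds for 18-24 h. CellTiter-Fluor was read first as a viability measure. BugLite was added 15 min before the final luminescent read of ARE-luciferase activity in A549 cells.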
# ELG1 DNA repair = ELG1-dependent DNA repair inhibition | HEK293T ELG1-luciferase reporter, luminescence, 16 h; DNA damage induced by 5-fluorouridine | Potency, µM (series often up to 46.1 µM), for inactives: at the highest dose activity change, negative = inhibition, hits mostly inhibitors | hit rate 2.3% among 330,000 | AID 504467; further: on the % scale 0 is the no-effect control and ±100 the full control effect; nearly all actives have a fitted effect of over 55% in size
#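 Overnight (16 hr) co-exposure of 2,000 cells/well to 5-fluorouridine and compound at 37 °C preceded detection. Luciferase was quantified via ONE-Glo luminescence; loss of signal denotes inhibition.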
# A549 viability = counter-screen for Nrf2 inhibitors: cytotoxicity in A549 cells | A549 ARE-Fluc cells, CellTiter-Fluor viability, 18-24 h | hit rate 0.16% among 390,000 | Potency, µM (doses to about 46 µM), without a hit: at the top dose activity change, negative = cytotoxicity, most hits filed as inhibitors; further: on the % scale 0 is the no-effect control and ±100 the full control effect
#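 A549 ARE-Fluc cells in 5% FBS OPTI-MEM, 5000 cells/well, rested 2 h then exposed to compounds in concentration-response for 18-24 h at 37 °C. Viability by CellTiter-Fluor fluorescence (Ex 405/Em 525) after 30 min; luciferase luminescence (BugLite, 15 min, RT) read afterwards.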
# Nrf2 ARE act = activators of Nrf2 (ARE) signaling. AREc32 ARE-luciferase reporter (MCF7-derived line), luminescence, 24 h. Potency, µM (doses to about 46.1 µM), for inactives: at the highest dose activation, most hits filed as activators. hit rate 0.31% among 410,000. AID 624171; further: % of control where 0% means no effect; nearly all actives have a fitted effect of over 65% in size
#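 Each well held 1000 AREc32 cells, which were incubated with compound for 24 hr at 37 deg C after overnight attachment, and ARE reporter activity was quantified by firefly luciferase luminescence.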
# * hit, by the source's call; ? = inconclusive; . = no result shown; ! = a repeat was not active; [ ] = remark or other dose. Most compounds without a hit are left out; they make up all but 3.7% or so of the library. The call rests on the fitted dose curve; in most records, active means well fitted curve in the direction sought with a large enough effect; inconclusive means small, poorly fitted or top-dose-only effect, or another doubt; inactive means no such curve, though single readings can be large; an effect the other way counts as inactive or inconclusive. Potency means the concentration at half of the fitted maximal effect.
SMILES,Nrf2 inh,ELG1 DNA repair,A549 viability,Nrf2 ARE act
CN(C)S(=O)(=O)c1ccc(Cl)c(C(=O)Nc2ccc(S(=O)(=O)N3CCOCC3)cc2)c1,-16%,16µM*,-6%,0%
CC(C)(C)S(=O)(=O)/C(C#N)=N/Nc1ccc(Cl)cc1,10µM*,-35%,?,7%
COc1ccc(NC(=O)c2oc3ccccc3c2NC(=O)C2CC2)cc1OC,5%,16µM*,6%,0%
O=C(OCc1cccc(Cl)c1)c1cc(S(=O)(=O)N2CCCCC2)ccc1N1CCOCC1,?,?,-9%,-1%
COc1ccc(S(=O)(=O)N(C)c2ccc(C(=O)N3CCCCC3)cc2)cc1OC,12µM*,?,5%,2%
O=C(Nc1cccc(S(=O)(=O)N2CCCCC2)c1)c1cc2ccccc2o1,23µM*,?,-12%,2%
Cc1[nH]n2c(=O)cc(-c3ccc([N+](=O)[O-])cc3)nc2c1-c1ccccc1,?,.,-28%,-1%
CCOc1cccc(/C=N/NC(=O)c2cccnc2)c1O,?,?,5%,1%
COc1ccc(-c2oc(NC(=O)CSc3nncn3C)c(C#N)c2-c2ccc(OC)cc2)cc1,?,18µM*,?,0%
CC1C(=O)Nc2ccc(S(=O)(=O)Nc3ccccc3Br)cc2NC1=O (stereo not drawn),16µM*!,7%,2%,0%
O=C1OC(Nc2ccc3c(c2)OCO3)c2ccccc21 (stereo not drawn),?,?,-17%,11µM*
CCOc1ccc(CNC(=O)c2ccc3c(c2)c(C)c(C)n3Cc2ccccc2)cc1OC,?,.,-1%,6%
CCCCCCCCN1C(=O)[C@H](CC(=O)N2CCCCC2)C[C@@]2(C(=O)OC)CCCCC=C12,.,.,.,0%
COc1ccccc1C(=O)N/C(=C/c1ccco1)C(=O)Nc1cccc(C(=O)O)c1,11%,10%,-5%,0%
Cc1cc2c(cc1NC(=O)c1ccc(C(C)(C)C)cc1)n(C)c(=O)c(=O)n2C,?,.,-15%,0%
O=C(Nc1ccccc1F)c1nc(SCc2ccccc2F)ncc1Cl,-7%,.,0%,0%
C=CC[C@@H](CC(=O)N(CCO)Cc1ccccc1)C(=O)N[C@H](COC(=O)[C@@H](CC=C)Cc1ccc(F)cc1)Cc1ccccc1,?,-22%,-29%,-2%
CC1CCCCC1NC(=S)NC(=O)c1sc2ccccc2c1Cl (stereo not drawn),-11%,26%,-6%,0%
CCSc1nnc(NC(=O)CSc2nc3c(c(=O)n2C)SC(C)C3)s1 (stereo not drawn),?,?,-9%,0%
CC(C)NC(=O)N(C)C[C@H]1Oc2ccc(NC(=O)NC3CCCCC3)cc2C(=O)N([C@H](C)CO)C[C@@H]1C,-15%,?,5%,2%
Cc1nc(-c2ccccc2)sc1CCNC(=O)c1ccco1,.,.,12%,4%
COC(=O)C1(NC(=O)CNC(=O)OCc2ccccc2)CCCC1,-17%,.,-11%,0%
CN(C)S(=O)(=O)c1ccc(Cl)c(NC(=O)CNC2(C)CCS(=O)(=O)C2)c1 (stereo not drawn),1%,-14%,2%,0%
COc1ccc(CN(C)C(=O)c2ccc(Cl)c(S(=O)(=O)NCc3cccnc3)c2)cc1F,-17%,?,-1%,3%
Fc1ccccc1/C=C1\CCCC2=C1NC(=S)NC2c1ccccc1F (stereo not drawn),8.2µM*,?,-13%,3%
COc1cccc(C2c3c(ncn(CCCN4CCOCC4)c3=N)Oc3ccc4ccccc4c32)c1 (stereo not drawn),-125%,.,15µM*,.
C=CCc1cccc(C=Nc2cc(Br)ccc2O)c1O,?,-5%,-17%,6.3µM*
CCN(c1cccc(C)c1)S(=O)(=O)c1ccc(N2CCCCS2(=O)=O)cc1,.,.,7%,0%
CC(=O)c1ccc(OCC(O)CN(C)CCOc2ccc(Br)cc2)cc1 (stereo not drawn),18µM*,?,-1%,5%
Cc1cc(Cl)ccc1OCC(=O)Nc1ccncc1,23µM*,?,-1%,-1%

# Screening data from PubChem.
